Source: PubChem BioAssay (NCI)
About 83,000 compounds went through this panel and 20% of them were active in at least one assay; those are over-represented in the sample as a whole.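 How to read the values: 0–100, growth inhibition (40 = 60% inhibited); 0, no net growth; -100 to 0, cell death (-40 = 40% of starting cells died; -100 = all dead).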 The source made the active and inactive calls. How the source made its calls: active means growth percent below 10; inactive means the rest.

Each compound was assayed on BT-549 breast (assay: NCI-60 one-dose screen, 48 h (100 = growth as untreated, 0 = no growth, -100 = all killed)). Details: 10 µM unless noted.
For `CCOC(=O)C1C(=O)C=C(c2ccc(OC)cc2)CC1c1sc(N(C)Cc2ccccc2)nc1Cl` (stereo not given), the growth was 94.4% (inactive). `CCc1cnc(=S)n(-c2ccccc2)c1` was tested, and the growth was 107% (inactive). With `CCN(CC)c1ccc2[nH]c3c(C(N)=O)cc(=O)c(=O)c=3oc2c1` the growth was 38.9% (inactive). `CC1(C)C(=O)/C(=C\c2ccc(C(F)(F)F)cc2)C[C@]2(C)[C@H]3CC[C@@H]4[C@H]5[C@H](C(=O)/C=C/c6ccc(C(F)(F)F)cc6)CC[C@]5(CO)CC[C@@]4(C)[C@]3(C)CC[C@@H]12` was tested, and the growth was 95.8% (inactive). For `O=[N+]([O-])c1ccc(Sc2ncccn2)c([N+](=O)[O-])c1`, the growth was -16.3% (active). With `CC(C)(C)OC(=O)NC(CSCc1ccccc1)C(=O)ON1C(=O)CCC1=O` (stereo not given) the growth was 117% (inactive). With `CC(C)CC1NC(C)(C)CO1` (stereo not given) the growth was 116% (inactive). `CC(NNC(C)c1ccccc1)c1ccccc1` (stereo not given) was tested, and the growth was 113% (inactive). With `Cn1cc(-c2cnc3ccc(NC(=O)Nc4ccc(F)c(Br)c4)cc3n2)cn1` the growth was 20.5% (inactive). With `CC(C)(C)c1[nH]nc2c1C(c1cc3ccccc3[nH]c1=O)Nc1cc(C(=O)Nc3ccc(Cl)cc3)ccc1N2` (stereo not given) the growth was 63.9% (inactive). In the case of `O=C([O][Sn]([O]C(=O)c1ccccn1)([c]1ccccc1)[c]1ccccc1)c1ccccn1`, the growth is reported as 98.5% (inactive). For `O=C(Nc1ccc(NCCN2CCOCC2)nc1)c1ccc([N+](=O)[O-])cc1`, the growth was 98.6% (inactive). With `COc1cc(-c2ncn(/C=C\C(=O)OC(C)C)n2)cc(C(F)(F)F)c1` the growth was -62.6% (active). `CC(=O)Oc1csc(N(C(C)=O)c2cc(C(=O)O)cc(C(=O)O)c2)n1` was tested, and the growth was 82.8% (inactive). With `COc1ccncc1S(=O)(=O)NC(=O)Nc1ccc(Cl)c(Cl)c1` the growth was 111% (inactive). `COc1ccc(-c2nc(/C=N/Nc3cc(C)nc4ccc(Cl)cc34)c(C)o2)cc1` was tested, and the growth was -34.9% (active). For `COc1ccc(C(=O)N2NC(=O)/C(=C/c3ccccc3F)N=C2c2ccccc2)cc1`, the growth was 106% (inactive). `CCOC(=O)CC(=O)OC` was tested, and the growth was 101% (inactive). In the case of `CN1C=CN(Cc2ccc(-c3ccccn3)nc2)[CH-]1.CN1C=CN(Cc2ccc(-c3ccccn3)nc2)[CH-]1.[Au+3]`, the growth is reported as 31.1% (inactive). `COc1cccc(/C=C2\Oc3cc(OCCCN4CCCC4)ccc3C2=O)c1OC` was tested, and the growth was 87.7% (inactive). `O=C1C(Cl)=C(Nc2ccccn2)C(=O)c2ccccc21` was tested, and the growth was 100% (inactive). With `Cc1ccc2[nH]c(=O)c3c(c2c1)Oc1ncn2nc(-c4ccco4)nc2c1C3c1ccc(Cl)cc1` (stereo not given) the growth was 91.4% (inactive). In the case of `COc1ccc(C2CC(c3ccc(OC)cc3OC)=NN2c2ccc(S(N)(=O)=O)cc2)cc1` (stereo not given), the growth is reported as 76.7% (inactive). In the case of `Clc1cc2c(nn1)Nc1ccccc1S2`, the growth is reported as 103% (inactive). With `O=[N+]([O-])c1cc(S(=O)(=O)Oc2ccccc2)ccc1Cl` the growth was 30.2% (inactive). For `COc1cc(/C=N\NC(=O)CN2CCN(c3cc4c(cc3F)c(=O)c(C(=O)N/N=C/c3cc(OC)c(OC)c(OC)c3)cn4C3CC3)CC2)cc(OC)c1OC`, the growth was -17.7% (active). `NC1=C(/C(N)=N/O)C(c2ccccc2)c2ccc3ccccc3c2O1` (stereo not given) was tested, and the growth was 28% (inactive).

These compounds were tested on MDA-MB-435 melanoma in the same assay as above. Details: 10 µM unless noted.
For `O=C(NNC(=O)N1c2ccccc2C=Cc2ccccc21)c1ccc2ccccc2c1`, the growth was 103% (inactive). With `CCOC(=O)C1C(=O)C=C(c2ccc(OC)cc2)CC1c1sc(N(C)Cc2ccccc2)nc1Cl` (stereo not given) the growth was 85.1% (inactive). In the case of `CCN(CC)c1ccc2[nH]c3c(C(N)=O)cc(=O)c(=O)c=3oc2c1`, the growth is reported as -4.76% (active). In the case of `CC1(C)C(=O)/C(=C\c2ccc(C(F)(F)F)cc2)C[C@]2(C)[C@H]3CC[C@@H]4[C@H]5[C@H](C(=O)/C=C/c6ccc(C(F)(F)F)cc6)CC[C@]5(CO)CC[C@@]4(C)[C@]3(C)CC[C@@H]12`, the growth is reported as 101% (inactive). With `O=[N+]([O-])c1ccc(Sc2ncccn2)c([N+](=O)[O-])c1` the growth was 69.2% (inactive). With `CC(C)(C)OC(=O)NC(CSCc1ccccc1)C(=O)ON1C(=O)CCC1=O` (stereo not given) the growth was 109% (inactive). `C/C(=C\c1ccc(OCC(=O)O)c(Cl)c1Cl)[N+](=O)[O-]` was tested, and the growth was 106% (inactive). In the case of `CC(C)CC1NC(C)(C)CO1` (stereo not given), the growth is reported as 113% (inactive). For `CC(NNC(C)c1ccccc1)c1ccccc1` (stereo not given), the growth was 112% (inactive). In the case of `CC(C)(C)n1cc(-c2ccnc(NCCCNS(=O)(=O)c3ccc(C(F)(F)F)cc3)c2)c(-c2cccc(O)c2)n1`, the growth is reported as 32.2% (inactive). With `CC(C)(C)n1cc(-c2ccnc(NCCCNS(=O)(=O)c3ccc(Br)cc3)c2)c(-c2cccc(O)c2)n1` the growth was 39% (inactive). In the case of `Cn1cc(-c2cnc3ccc(NC(=O)Nc4ccc(F)c(Br)c4)cc3n2)cn1`, the growth is reported as 21.5% (inactive). In the case of `CC(C)(C)c1[nH]nc2c1C(c1cc3ccccc3[nH]c1=O)Nc1cc(C(=O)Nc3ccc(Cl)cc3)ccc1N2` (stereo not given), the growth is reported as 35.4% (inactive). For `O=C([O][Sn]([O]C(=O)c1ccccn1)([c]1ccccc1)[c]1ccccc1)c1ccccn1`, the growth was 80.6% (inactive). With `CC(C)(C)N1CCC1C(N)=O` (stereo not given) the growth was 103% (inactive). With `CC(C)(C)n1cc(-c2ccnc(NCCCNS(=O)(=O)c3ccc(Cl)cc3)c2)c(-c2cccc(O)c2)n1` the growth was 15.6% (inactive). For `O=C(Nc1ccc(NCCN2CCOCC2)nc1)c1ccc([N+](=O)[O-])cc1`, the growth was 97.8% (inactive). For `COc1cc(-c2ncn(/C=C\C(=O)OC(C)C)n2)cc(C(F)(F)F)c1`, the growth was -34.7% (active). With `O=C(NNC(=O)N1c2ccccc2C=Cc2ccccc21)c1ccccc1` the growth was 103% (inactive). `CC(C)(C)n1cc(-c2ccnc(NCCNS(=O)(=O)c3ccc(Cl)cc3)c2)c(-c2cccc(O)c2)n1` was tested, and the growth was 71.2% (inactive). `Clc1ccccc1-c1nc2ccccc2[nH]1` was tested, and the growth was 103% (inactive). In the case of `CC(C)(C)n1cc(-c2ccnc(NCCNS(=O)(=O)c3ccc(C(F)(F)F)cc3)c2)c(-c2cccc(O)c2)n1`, the growth is reported as 63.3% (inactive). `CC(=O)Oc1csc(N(C(C)=O)c2cc(C(=O)O)cc(C(=O)O)c2)n1` was tested, and the growth was 102% (inactive). `COc1ccncc1S(=O)(=O)NC(=O)Nc1ccc(Cl)c(Cl)c1` was tested, and the growth was 100% (inactive). For `COc1ccc(-c2nc(/C=N/Nc3cc(C)nc4ccc(Cl)cc34)c(C)o2)cc1`, the growth was -97.1% (active). For `COc1ccc(C(=O)N2NC(=O)/C(=C/c3ccccc3F)N=C2c2ccccc2)cc1`, the growth was 106% (inactive). With `CCOC(=O)CC(=O)OC` the growth was 110% (inactive). `CN1C=CN(Cc2ccc(-c3ccccn3)nc2)[CH-]1.CN1C=CN(Cc2ccc(-c3ccccn3)nc2)[CH-]1.[Au+3]` was tested, and the growth was 30.6% (inactive). `COc1cccc(/C=C2\Oc3cc(OCCCN4CCCC4)ccc3C2=O)c1OC` was tested, and the growth was 99% (inactive). `O=C1C(Cl)=C(Nc2ccccn2)C(=O)c2ccccc21` was tested, and the growth was -81.4% (active). For `Cc1ccc2[nH]c(=O)c3c(c2c1)Oc1ncn2nc(-c4ccco4)nc2c1C3c1ccc(Cl)cc1` (stereo not given), the growth was 98.5% (inactive). `COc1ccc(C2CC(c3ccc(OC)cc3OC)=NN2c2ccc(S(N)(=O)=O)cc2)cc1` (stereo not given) was tested, and the growth was 103% (inactive). With `c1ccc(-c2nnc(-c3ccccn3)s2)nc1` the growth was 105% (inactive). With `Clc1cc2c(nn1)Nc1ccccc1S2` the growth was 98.1% (inactive). For `O=[N+]([O-])c1cc(S(=O)(=O)Oc2ccccc2)ccc1Cl`, the growth was 19.1% (inactive). `COc1cc(/C=N\NC(=O)CN2CCN(c3cc4c(cc3F)c(=O)c(C(=O)N/N=C/c3cc(OC)c(OC)c(OC)c3)cn4C3CC3)CC2)cc(OC)c1OC` was tested, and the growth was -45.1% (active). For `NC1=C(/C(N)=N/O)C(c2ccccc2)c2ccc3ccccc3c2O1` (stereo not given), the growth was -56.2% (active). In the case of `OCc1ncc(-c2ccccc2)s1`, the growth is reported as 108% (inactive).
